Among all 69,000 compounds or so, about 8,600 (12%) showed an effect of 50% or more. The full list was thinned out, with strong results kept by preference.
Test system: Plasmodium berghei
Experiment: Screen against P. berghei liver stage (PbLuc), transformed with Luciferase, at 10uM
Assay type: functional, HepG2
Details: tested at 10 uM

Question: `NC(=O)C1CCCN(c2ccc(CNC(=O)c3cc[nH]n3)cc2)C1` (centres undefined) was tested. Which INHIBITION did it give?
Answer: -25.8%

Question: `NC(=O)C1CCN(c2nc3nccc(-c4ccncc4)c3c(=O)[nH]2)CC1` was tested. Which INHIBITION did it give?
Answer: 41.6%

Question: With `c1ccc2oc(CCCN3CCCCC3Cn3cncn3)nc2c1` (centres undefined) as the compound, how does the INHIBITION read?
Answer: -41.1%

Question: Which INHIBITION does the source give for `CC(Cn1cccn1)C(=O)N1CCCN(Cc2cscn2)CC1` (centres undefined) here?
Answer: -0.29%

Question: With `Cc1nc2c(Nc3cccc(C#N)c3)nc(N)nc2n1C` as the compound, how does the INHIBITION read?
Answer: -42.8%

Question: For `CN(Cc1cnc(N)nc1)C(=O)c1coc(COc2cccc(F)c2)n1`, which INHIBITION is on record?
Answer: 0.546%

Question: For `CCCn1nccc1-c1cc(C2CCN(S(C)(=O)=O)CC2)nc(C)n1`, which INHIBITION is on record?
Answer: -39.4%

Question: How did the INHIBITION turn out when `O=C(c1ccno1)N1C[C@@H](F)[C@@H](OCc2nc3ccccc3o2)C1` was run?
Answer: 56.3%

Question: For `CCOc1ccc(C(=O)NCc2ccnc(N3CCCC3)c2)cn1`, which INHIBITION is on record?
Answer: 70.5%

Question: `Cc1oc(-c2cccc(F)c2F)nc1CN(CCO)C(C)C` was tested. Which INHIBITION did it give?
Answer: 13.6%

Question: How did the INHIBITION turn out when `CC1CN(c2cc(CNCc3cccc4c3OCCO4)ccn2)CCO1` (centres undefined) was run?
Answer: -26.2%

Question: With `CN1C(=O)CC(c2cnn(C)c2)C12CCN(C(=O)C1CC=CC1)CC2` (centres undefined) as the compound, how does the INHIBITION read?
Answer: -16.5%

Question: `Cc1ccc(CN(CCN(C)C)C(=O)Nc2cc(C(N)=O)ccc2C)s1` was tested. Which INHIBITION did it give?
Answer: 19.2%

Question: `COc1ccc(CN2CCCn3nnc(COCC4CC4)c3C2)cc1` was tested. Which INHIBITION did it give?
Answer: 16.8%

Question: With `CCS(=O)(=O)CCCN1CCSCC1c1ccc(Cl)cc1` (centres undefined) as the compound, how does the INHIBITION read?
Answer: 56.5%

Question: `COCC1CN(Cc2cccc(C#N)c2)Cc2nccn2C1` (centres undefined) was tested. Which INHIBITION did it give?
Answer: 25.1%

Question: For `O=C(NCCC(=O)N1CCCc2ccccc21)c1cc(F)cc(F)c1`, which INHIBITION is on record?
Answer: -19.9%

Question: How did the INHIBITION turn out when `O=C(CC1CCCC1)N1CCC(c2cc3ncccc3c(O)n2)CC1` was run?
Answer: -2.11%

Question: How did the INHIBITION turn out when `Cc1nccn1CCCNC(=O)C1CCCCN1Cc1ccncc1` (centres undefined) was run?
Answer: -2.07%

Question: How did the INHIBITION turn out when `CCCc1nnc(NC(=O)NC(CCO)c2cccs2)s1` (centres undefined) was run?
Answer: -26.8%

Question: For `COCCC(=O)N1CCCC1c1nc(O)cc(C(C)C)n1` (centres undefined), which INHIBITION is on record?
Answer: 23.2%

Question: Which INHIBITION does the source give for `CCn1cc(CNC(=O)c2nn(CC)cc2Br)cn1` here?
Answer: 76%

Question: With `C[C@@]1(O)CCN(Cc2cc[nH]n2)C[C@H]1Oc1cccc(F)c1` as the compound, how does the INHIBITION read?
Answer: 66.4%

Question: Which INHIBITION does the source give for `Cc1cnn(CC2CN(CC(=O)Nc3cccnc3)CCO2)c1` (centres undefined) here?
Answer: 67.5%

Question: `CNC(=O)[C@@H]1C[C@H]2CN(C(=O)c3ccco3)C[C@H]2N1C` was tested. Which INHIBITION did it give?
Answer: 7.84%

Question: With `CN(C)Cc1cnc(C2CCN(C(=O)c3cccc(F)c3)C2)[nH]1` (centres undefined) as the compound, how does the INHIBITION read?
Answer: 41.7%

Question: For `CCN(C)C(=O)c1ccc(N(C)Cc2cc(-c3cccnc3)no2)nc1`, which INHIBITION is on record?
Answer: 34%

Question: With `CC(=O)NC1CCCN(Cc2ccc(OCc3ccccn3)cc2)C1` (centres undefined) as the compound, how does the INHIBITION read?
Answer: 41.8%

Question: Which INHIBITION does the source give for `NCC1CCCCN1C(=O)Cc1cccc(Br)c1` (centres undefined) here?
Answer: -0.159%

Question: For `CNCc1ccc(Oc2cncc(C)n2)cc1`, which INHIBITION is on record?
Answer: -1.84%

Question: With `Cc1c(C(C)NC(=O)C2CCCC2)cnn1C` (centres undefined) as the compound, how does the INHIBITION read?
Answer: -8.87%

Question: For `CC(=O)N1CCn2c(-c3ccccc3)cnc2C12CCNCC2`, which INHIBITION is on record?
Answer: 33%

Question: With `CCNC(=O)C1CCN(c2cc(-c3ccccc3)nc3ccnn23)C1` (centres undefined) as the compound, how does the INHIBITION read?
Answer: 33%

Question: `COCCCN1C(=O)CC[C@H]2CN(c3nc4ccccc4s3)CC[C@H]21` was tested. Which INHIBITION did it give?
Answer: 41.2%

Question: For `CNS(=O)(=O)c1ccsc1C(=O)OC`, which INHIBITION is on record?
Answer: 37.6%

Question: `CCCC1c2cccn2CCN1C(=O)Cn1cnc2sc(C)cc2c1=O` (centres undefined) was tested. Which INHIBITION did it give?
Answer: 11.35%

Question: `CC(C)n1nnnc1-c1ccc(NC(=O)CCC(F)(F)F)cc1F` was tested. Which INHIBITION did it give?
Answer: 40.3%

Question: For `CCc1nc(CN2CCN(C(=O)C3(C#N)CCCCC3)CC2)cs1`, which INHIBITION is on record?
Answer: -9.37%

Question: For `Cc1ccc(CNC(=O)CN2CCOC(Cn3cncn3)C2)s1` (centres undefined), which INHIBITION is on record?
Answer: 5.03%

Question: `CCOC(=O)c1cnn(C2CCN(C(=O)CC3C=CCC3)CC2)c1N` (centres undefined) was tested. Which INHIBITION did it give?
Answer: 29.8%

Question: For `CCNC(=O)NC(c1ccc(C)cc1)c1cccc(S(C)(=O)=O)c1` (centres undefined), which INHIBITION is on record?
Answer: 31.7%

Question: With `COc1ccc2nc(C3CC3)cc(C(=O)NCc3ncnn3C)c2c1` as the compound, how does the INHIBITION read?
Answer: 10.7%

Question: For `Cc1ccc(C(CNCc2cccnc2)N2CCOCC2)s1` (centres undefined), which INHIBITION is on record?
Answer: 42.3%

Question: Which INHIBITION does the source give for `CCc1cc(C)nc(N2CCN(C(C)c3nc(C)no3)CC2)n1` (centres undefined) here?
Answer: 53.4%

Question: Which INHIBITION does the source give for `CC(=O)Nc1c(C)noc1C=Cc1ccc(S(=O)(=O)NC2CC2)cc1` here?
Answer: 47.2%

Question: Which INHIBITION does the source give for `CNS(=O)(=O)c1cccc(C(C)NCc2nccn2C(C)C)c1` (centres undefined) here?
Answer: 23.5%

Question: With `CCCc1nc(C)c(C(=O)NCCN2CCOCC2)s1` as the compound, how does the INHIBITION read?
Answer: -65.3%

Question: For `O=S(=O)(N1CCOCC1)N1CCCCC1CCn1cccn1` (centres undefined), which INHIBITION is on record?
Answer: -84.5%

Question: `Cc1cnn(C2CN(Cc3nc(-c4ccsc4)no3)C2)c1` was tested. Which INHIBITION did it give?
Answer: 15.5%

Question: For `CCCN1CCc2[nH]nc(C(=O)N3CCNC(=O)C3)c2C1`, which INHIBITION is on record?
Answer: -9.42%

Question: With `CCc1nc2c(NCC3COc4cc(OC)ccc4C3)ncnc2o1` (centres undefined) as the compound, how does the INHIBITION read?
Answer: 67.7%

Question: `O=C(O)c1ccccc1-n1cnc(CN2CCCCCC2)c1` was tested. Which INHIBITION did it give?
Answer: 14.6%

Question: How did the INHIBITION turn out when `CC(=O)CSc1sc2c(O)cc(=O)[nH]c2c1C(N)=O` was run?
Answer: 26%

Question: Which INHIBITION does the source give for `Cc1ccc(-c2noc(C(C)NS(C)(=O)=O)n2)cc1` (centres undefined) here?
Answer: 1.8%

Question: For `CCNC(=O)c1ccc(NC2CCOC3(CCCCC3)C2)nn1` (centres undefined), which INHIBITION is on record?
Answer: -9.82%

Question: For `Cn1ccc(CN2CCC(NC(=O)C3CCCCC3)CC2)cc1=O`, which INHIBITION is on record?
Answer: 5.907%

Question: `c1ccc(Cc2noc(CN3CCc4c(ncn4C4CC4)C3)n2)cc1` was tested. Which INHIBITION did it give?
Answer: 0.411%

Question: How did the INHIBITION turn out when `O=C(CSc1ccccc1F)NS(=O)(=O)c1ccc2c(c1)OCCO2` was run?
Answer: 40.9%

Question: Which INHIBITION does the source give for `CN(C)C(=O)[C@H]1C[C@H]2CN(S(=O)(=O)c3ccccc3)C[C@@H]1O2` here?
Answer: 33.4%

Question: Which INHIBITION does the source give for `CCOCCN1CCN(CCCS(C)(=O)=O)CC1C` (centres undefined) here?
Answer: -52.5%

Question: `CC(CN1CCOCC1)NCC1CCN(c2cnn(C)c(=O)c2)CC1` (centres undefined) was tested. Which INHIBITION did it give?
Answer: 33.5%

Question: How did the INHIBITION turn out when `CN1CC2(CCN(S(=O)(=O)C3CC3)CC2)c2ccccc21` was run?
Answer: 58.5%

Question: With `Cc1noc(C)c1-c1cc(CCC2CN(C(=O)CN)CCO2)ncn1` (centres undefined) as the compound, how does the INHIBITION read?
Answer: -7.005%

Question: How did the INHIBITION turn out when `COc1c(C2CCCN2CC(=O)Nc2cccnc2)c(C)nn1C` (centres undefined) was run?
Answer: 19.4%

Question: With `Cc1csc2c(N3CCC(NCCCC4CCOC4)CC3)ncnc12` (centres undefined) as the compound, how does the INHIBITION read?
Answer: 55.8%

Question: How did the INHIBITION turn out when `O=c1[nH]c(NC2CCCC2)nc2nccc(-c3ccsc3)c12` was run?
Answer: 61.1%

Question: Which INHIBITION does the source give for `CCc1ncc(C(=O)N(C)Cc2cc(-c3ccncc3)no2)cn1` here?
Answer: 59.7%

Question: With `CO[C@@H]1CCN(C(=O)c2ccsc2)[C@@H]2CN(CC3CC3)C[C@@H]21` as the compound, how does the INHIBITION read?
Answer: -19.6%

Question: For `NC(=O)c1ccc(NC(=O)Cn2cc(-c3ccccc3)ncc2=O)cc1`, which INHIBITION is on record?
Answer: 26.8%

Reference: ChEMBL document CHEMBL4513216, “Probing the Open Global Health Chemical Diversity Library for Multistage-Active Starting Points for Next-Generation Antimalarials” (ACS Infect Dis, 2020)
